Test [1] can be described thus: NCATS anti-infectives library activity on HEK293 viability as a counter-qHTS vs the C. elegans viability qHTS (AID 1745854).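 Note: HEK293 cells exposed to compounds for 24 hr before the viability read.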 Note: potency is the fitted concentration of half-maximal effect. The method, boiled down:
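HEK293 cells (1,500/well) exposed 24 hr at 37C to 1:5 titrations, up to 41.7 uM final; counter-screen to a C. elegans viability qHTS. Viability by CellTiter-Glo luminescence after 10 min at room temperature; digitonin as control.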

A short description of test [2]: Viability counterscreen for antagonist of constitutive androstane receptor (CAR) against the NCATS DSHEA and TCM libraries (AID 1794837).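 Note: compound exposure lasted 24 h before viability reading; 0% is about no effect.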 In short, it runs like this:
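Cell viability, CellTiter-Fluor, Ex/Em 405/540 nm, 1 h at 37C. HepG2-CYP2B6-hCAR, 2,500 cells/well; cpds + CITCO 48 uM final (antagonist mode), 24 h, 37C/5% CO2.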

Test [3] can be described thus: HepG2 viability counterscreen (readout 2: ATP content) against the NCATS DSHEA and TCM libraries (AID 1794840).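 Note: HepG2 cells exposed to substances for about 24 h; 0% is about no effect.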 The method, boiled down: (§1)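 1,000 HepG2 cells/well, 4 h attach; compounds ~24 h, 37C/5% CO2. Readout 1: GF-AFC 25 uM final, 30 min, fluorescence 380/510 nm. Readout 2: CellTiter-Glo, 30 min RT, luminescence.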
A general note: A counterscreen serves to expose hits that act by an unwanted route or on another target.

The nature of test [4]: HepG2 viability counterscreen (readout 1: protease activity) against the NCATS DSHEA and TCM libraries (AID 1794841).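 Note: cells exposed to compounds for about 24 h before the protease read; 0% is about no effect.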 In short, it runs like this: as §1
The target of test [5] is Glutathione peroxidase 1 (Homo sapiens) (UniProt P07203). Description: Primary qHTS Assay for Inhibitors of Recombinant Selenoprotein Glutathione Peroxidase 1 (GPX1) (AID 1845191). Note: nearly all actives have a fitted effect of over 65% in size. The method, boiled down:
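Recombinant GPX1 (10 nM final) was preincubated with compound for 30 min at room temperature, then reacted with 1 mM GSH, 0.5 mM CHP, 0.5 mM NADPH and 100 nM glutathione reductase; NADPH fluorescence (340/450 nm) was read at 0 and 15 min.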
For orientation: Quantitative high-throughput screening tests each substance at several concentrations.

For test [6], the target named is Cytochrome P450 3A4 (Homo sapiens) (UniProt P08684). Description: qHTS for inhibitors of CYP3A4 against the NCATS DSHEA and TCM libraries (AID 1919971).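 Note: % is set by controls: 0 for no effect and ±100 for the full control effect; inhibition lowers luminescence from luciferin made by CYP3A4.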 The method, boiled down:
(§2)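 Luminescent P450-Glo format: compounds preincubated 15 min with enzyme and luciferin substrate, reaction run 30-45 min after NADPH regeneration solution. Intraplate controls: ketoconazole for CYP3A4 and CYP2C19, sulfaphenazole for CYP2C9.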

For test [7], the target named is Cytochrome P450 2D6 (Homo sapiens) (UniProt P10635). Description: qHTS for inhibitors of CYP2D6 against the NCATS DSHEA and TCM libraries (AID 1919972). Note: % is set by controls: 0 for no effect and ±100 for the full control effect. In short, it runs like this:
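Luminescent P450-Glo read-out of CYP2D6 turnover of a luciferin substrate after NADPH-driven reaction of 30-45 min at room temperature. Compounds were first preincubated 15 min with enzyme at titrated concentrations; quinidine was the intraplate control.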

Test [8] addresses Cytochrome P450 2C9 (Homo sapiens) (UniProt P11712). Description: qHTS for inhibitors of CYP2C9 against the NCATS DSHEA and TCM libraries (AID 1919973).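 Note: luminogenic pro-luciferin CYP2C9 substrate turned into luciferin with NADPH regeneration; % is set by controls: 0 for no effect and ±100 for the full control effect.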 In short, it runs like this: as §2
The target of test [9] is Cytochrome P450 2C19 (Homo sapiens) (UniProt P33261). The test is described as follows: qHTS for inhibitors of CYP2C19 against the NCATS DSHEA and TCM libraries (AID 1919974).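 Note: luminescence from luciferin released by CYP2C19 oxidation of a pro-luciferin substrate; % is set by controls: 0 for no effect and ±100 for the full control effect.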 The method, boiled down:
as §2

The nature of test [10]: KB-3-1 P-gp reporter qHTS against the NCATS DSHEA and TCM libraries (AID 1919975). Note: 0% is about no effect. In short, it runs like this: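 CellTiter-Glo luminescence viability readout; KB-3-1 parental cells, 500/well, attached ~4 h, then compound for ~72 h, 37C, 5% CO2. Bortezomib intraplate control.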
Test [11] has as its target Cytochrome P450 1A2 (Homo sapiens) (UniProt P05177). The test is described as follows: qHTS for inhibitors of CYPIA2 against the NCATS DSHEA and TCM libraries (AID 1919976).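 Note: light from luciferin formed by CYP1A2 from a pro-luciferin substrate; % is set by controls: 0 for no effect and ±100 for the full control effect.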 In short, it runs like this: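 Human CYP1A2 with pro-luciferin substrate (typically 100 mM KPO4), 15 min preincubation with compound, then 1x NADPH regeneration for 30-45 min at room temperature in the dark. Luciferin quantified by luciferase luminescence; furafylline intraplate control.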

A short description of test [12]: qHTS Counterscreen for compound interference against the NCATS DSHEA and TCM libraries (AID 1919978).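 Note: compounds preincubated with 1 µM D-luciferin or buffer before detection reagent; % of control where 0% means no effect.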 Conditions: firefly luciferase detection reagent interference, luminescence. In short, it runs like this: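 Luminescence counterscreen for detection-kit interference: compounds at 19.5 nM–39.8 uM final, 15 min RT with 1 uM D-luciferin or buffer only; detection reagent added, 30 min RT, then read.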

A short description of test [13]: Dual reporter qHTS for agonist of Pregnane X Receptor (hPXR) against the NCATS DSHEA and TCM libraries: Fluorescence readout (AID 1920058). Note: 0% is about no effect. In short, it runs like this: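 hPXR-Luc HepG2 cells, 2000/well in charcoal-stripped serum, attached 5 h, dosed for ~24 h at 37 °C. Fluorescence read is CellTiter-Fluor viability (Ex/Em 405/540 nm); rifampicin positive, tetraoctyl ammonium bromide (92 µM) cytotoxicity controls.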

The target of test [14] is Nuclear receptor subfamily 1 group I member 2 (Homo sapiens) (UniProt O75469). Description: Dual reporter qHTS for antagonist of Pregnane X Receptor (hPXR) against the NCATS DSHEA and TCM libraries: Luminescence Readout (AID 1920060).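 Note: HepG2 cells carrying hPXR luciferase reporter stimulated with rifampicin at 2 µM; 0% is about no effect.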 In short, it runs like this:
(§3)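 Antagonist mode: rifampicin 2 uM final co-added with compounds to hPXR-LucHepG2 cells for 24 h at 37C. Viability by CellTiter-Fluor, Ex/Em 405/540 nm, 1 h; reporter by ONE-Glo luminescence.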

The nature of test [15]: Dual reporter qHTS for antagonist of Pregnane X Receptor (hPXR) against the NCATS DSHEA and TCM libraries: Fluorescence Readout (AID 1920061). Note: 0% is about no effect. In short, it runs like this: as §3
Test [16] can be described thus: qHTS profiling of the MIPE4 collection as inhibitors of Plasmodium falciparum (3D7) proliferation (AID 743344; call rule not given here;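 note: scaled between DMSO vehicle wells and 0.29 µM artemisinin as full inhibition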). Conditions: P. falciparum 3D7 in erythrocytes, SYBR Green DNA fluorescence, 72 h; at 28.5 µM (top of the series). The method, boiled down:
(§4)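 Erythrocytes infected with P. falciparum (0.3% parasitemia, 2.5% hematocrit) incubated with compounds 72 h at 37 C, 5% CO2. Lysis with saponin/Triton buffer containing SYBR Green I, overnight at room temperature in the dark; DNA fluorescence (485/535 nm) normalised to 0.29 uM artemisinin and DMSO.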

Test [17] is described as follows: qHTS profiling of the MIPE4 collection as inhibitors of Plasmodium falciparum (DD2) proliferation (AID 743345; call rule not given here). The conditions noted are these: P. falciparum Dd2 in erythrocytes, SYBR Green DNA, 72 h; at 28.5 µM (top of the series). The method, boiled down: as §4
Test [18] in a line: qHTS profiling of the MIPE4 collection as inhibitors of Plasmodium falciparum (DD2) proliferation (Rep 2) (AID 743346; call rule not given here). Conditions: P. falciparum Dd2 in erythrocytes, SYBR Green DNA, 72 h; at 28.5 µM (top of the series). The method, boiled down: as §4
The nature of test [19]: qHTS profiling of the MIPE4 collection as inhibitors of Plasmodium falciparum (HB3) proliferation (AID 743347; call rule not given here;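 note: plate controls were DMSO vehicle wells for no effect and artemisinin wells for full effect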). Conditions: P. falciparum HB3 in erythrocytes, SYBR Green DNA, 72 h; at 28.5 µM (top of the series). In short, it runs like this: as §4
Test [20] can be described thus: NCATS anti-infectives library activity on the primary C. elegans qHTS viability assay (AID 1745855; calls by dose curve; note: potency is the fitted concentration of half-maximal effect). The method, boiled down:
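Viability read-out is GFP fluorescence of PE254-GFP-FLuc C. elegans, measured by laser cytometry (488 nm) at day 0, 3 and 7. Ten L1 worms per well were incubated 7 days at 21 °C with compounds and bacterial capsules in S medium.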

Test [21] has as its target Phospholipid hydroperoxide glutathione peroxidase GPX4 (Homo sapiens) (UniProt P36969). Description: Primary qHTS Assay for Inhibitors of Recombinant Selenoprotein Glutathione Peroxidase 4 (GPX4) (AID 1845192). Note: nearly all actives have a fitted effect of over 65% in size. Note: potency is the fitted concentration of half-maximal effect. The method, boiled down:
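GR-coupled readout: 100 nM GR, 1 mM GSH, 0.5 mM NADPH; NADPH fluorescence (ex 340/em 450 nm) read at t=0 and after 15 min RT. GPX4 200 nM, preincubated 30 min with compound; substrate 0.5 mM CHP.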

This note sets out measurements from PubChem BioAssay (NCATS).

Records with an inconclusive call do not appear. Active and inactive are the calls of the source. Unless noted, calls come from the whole dose curve; as a rule, active = well fitted curve in the direction sought with a large enough effect; inconclusive = small, poorly fitted or top-dose-only effect, or another doubt; inactive = no such curve, though single readings can be large; an effect the other way counts as inactive or inconclusive.

Sequence of Phospholipid hydroperoxide glutathione peroxidase GPX4 (Homo sapiens) (P36969 whole entry, looked up): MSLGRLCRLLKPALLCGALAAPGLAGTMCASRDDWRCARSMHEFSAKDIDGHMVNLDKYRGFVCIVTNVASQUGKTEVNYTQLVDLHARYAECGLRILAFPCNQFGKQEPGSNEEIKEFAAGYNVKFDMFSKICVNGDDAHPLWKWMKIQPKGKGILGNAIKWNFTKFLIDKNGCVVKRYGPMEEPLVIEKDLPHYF
Sequence of Glutathione peroxidase 1 (Homo sapiens) (P07203 whole entry, looked up): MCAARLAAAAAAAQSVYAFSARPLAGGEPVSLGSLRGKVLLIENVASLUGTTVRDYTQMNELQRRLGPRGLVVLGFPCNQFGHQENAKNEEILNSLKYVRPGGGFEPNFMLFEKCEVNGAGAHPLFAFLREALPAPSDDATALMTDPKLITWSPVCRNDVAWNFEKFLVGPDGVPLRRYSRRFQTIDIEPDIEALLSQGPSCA
Sequence of Cytochrome P450 1A2 (Homo sapiens) (P05177 whole entry, looked up): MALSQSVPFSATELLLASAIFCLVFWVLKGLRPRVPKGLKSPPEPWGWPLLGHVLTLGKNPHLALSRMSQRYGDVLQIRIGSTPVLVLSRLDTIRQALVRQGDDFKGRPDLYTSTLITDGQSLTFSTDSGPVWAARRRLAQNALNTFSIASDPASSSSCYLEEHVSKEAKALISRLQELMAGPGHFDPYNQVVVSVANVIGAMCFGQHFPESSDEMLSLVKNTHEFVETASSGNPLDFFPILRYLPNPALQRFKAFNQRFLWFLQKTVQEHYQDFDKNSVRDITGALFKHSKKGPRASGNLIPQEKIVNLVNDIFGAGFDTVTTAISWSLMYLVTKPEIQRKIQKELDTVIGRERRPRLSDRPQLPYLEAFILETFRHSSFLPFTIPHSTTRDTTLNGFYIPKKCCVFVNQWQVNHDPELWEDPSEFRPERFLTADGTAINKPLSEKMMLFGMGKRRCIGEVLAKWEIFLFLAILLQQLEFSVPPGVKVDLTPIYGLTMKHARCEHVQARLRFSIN
Sequence of Nuclear receptor subfamily 1 group I member 2 (Homo sapiens) (O75469 whole entry, looked up): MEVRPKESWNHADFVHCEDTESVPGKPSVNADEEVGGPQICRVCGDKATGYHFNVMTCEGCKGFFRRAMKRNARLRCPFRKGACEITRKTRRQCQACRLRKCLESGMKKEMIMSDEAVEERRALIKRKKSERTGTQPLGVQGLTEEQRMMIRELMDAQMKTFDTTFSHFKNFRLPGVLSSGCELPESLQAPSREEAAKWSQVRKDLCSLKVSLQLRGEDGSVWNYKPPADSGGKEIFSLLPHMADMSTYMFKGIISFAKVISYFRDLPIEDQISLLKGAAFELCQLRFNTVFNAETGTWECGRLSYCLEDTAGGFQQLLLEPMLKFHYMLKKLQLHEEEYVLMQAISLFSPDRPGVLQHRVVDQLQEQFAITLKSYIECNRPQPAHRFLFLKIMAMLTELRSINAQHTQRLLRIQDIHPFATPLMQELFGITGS
Sequence of Cytochrome P450 3A4 (Homo sapiens) (P08684 whole entry, looked up): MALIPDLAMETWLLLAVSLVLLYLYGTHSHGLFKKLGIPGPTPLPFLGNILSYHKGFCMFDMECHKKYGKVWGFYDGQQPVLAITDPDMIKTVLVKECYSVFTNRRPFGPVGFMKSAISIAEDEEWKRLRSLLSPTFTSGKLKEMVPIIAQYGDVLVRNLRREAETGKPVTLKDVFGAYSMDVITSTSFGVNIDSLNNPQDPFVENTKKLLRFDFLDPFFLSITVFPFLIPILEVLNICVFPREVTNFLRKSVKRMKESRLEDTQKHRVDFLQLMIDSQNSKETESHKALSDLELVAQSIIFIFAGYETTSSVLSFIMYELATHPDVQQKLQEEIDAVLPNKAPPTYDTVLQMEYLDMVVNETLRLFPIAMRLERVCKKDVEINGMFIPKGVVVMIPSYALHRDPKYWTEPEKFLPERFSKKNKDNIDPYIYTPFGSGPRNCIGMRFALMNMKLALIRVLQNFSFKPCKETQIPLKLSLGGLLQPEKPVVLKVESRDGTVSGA
Sequence of Cytochrome P450 2D6 (Homo sapiens) (P10635 whole entry, looked up): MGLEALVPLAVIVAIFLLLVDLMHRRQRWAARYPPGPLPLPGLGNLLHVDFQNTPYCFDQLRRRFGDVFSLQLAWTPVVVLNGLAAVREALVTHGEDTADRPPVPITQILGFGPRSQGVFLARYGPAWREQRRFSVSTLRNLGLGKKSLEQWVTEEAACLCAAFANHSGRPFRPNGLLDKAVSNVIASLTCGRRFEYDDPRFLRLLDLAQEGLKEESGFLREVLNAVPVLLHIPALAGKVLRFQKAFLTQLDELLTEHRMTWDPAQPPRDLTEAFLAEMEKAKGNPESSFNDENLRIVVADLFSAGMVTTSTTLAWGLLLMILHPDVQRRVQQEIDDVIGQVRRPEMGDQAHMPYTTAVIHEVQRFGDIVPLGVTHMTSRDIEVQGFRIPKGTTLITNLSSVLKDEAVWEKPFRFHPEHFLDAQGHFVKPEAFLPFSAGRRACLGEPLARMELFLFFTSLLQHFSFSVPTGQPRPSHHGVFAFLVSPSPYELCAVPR
Sequence of Cytochrome P450 2C9 (Homo sapiens) (P11712 whole entry, looked up): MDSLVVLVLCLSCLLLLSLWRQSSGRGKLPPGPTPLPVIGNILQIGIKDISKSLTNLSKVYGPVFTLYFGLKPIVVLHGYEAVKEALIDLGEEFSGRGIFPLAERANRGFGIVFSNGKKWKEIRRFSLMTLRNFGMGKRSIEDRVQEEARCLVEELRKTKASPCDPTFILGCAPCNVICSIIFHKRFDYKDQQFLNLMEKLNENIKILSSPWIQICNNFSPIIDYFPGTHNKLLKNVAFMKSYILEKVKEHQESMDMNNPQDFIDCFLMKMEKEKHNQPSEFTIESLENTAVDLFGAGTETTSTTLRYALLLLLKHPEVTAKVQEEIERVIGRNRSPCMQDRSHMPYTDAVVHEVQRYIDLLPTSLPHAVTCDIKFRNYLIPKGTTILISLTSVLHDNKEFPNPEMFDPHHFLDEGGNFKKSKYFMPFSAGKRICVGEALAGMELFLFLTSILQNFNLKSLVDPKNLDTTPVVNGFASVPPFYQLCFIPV
Sequence of Cytochrome P450 2C19 (Homo sapiens) (P33261 whole entry, looked up): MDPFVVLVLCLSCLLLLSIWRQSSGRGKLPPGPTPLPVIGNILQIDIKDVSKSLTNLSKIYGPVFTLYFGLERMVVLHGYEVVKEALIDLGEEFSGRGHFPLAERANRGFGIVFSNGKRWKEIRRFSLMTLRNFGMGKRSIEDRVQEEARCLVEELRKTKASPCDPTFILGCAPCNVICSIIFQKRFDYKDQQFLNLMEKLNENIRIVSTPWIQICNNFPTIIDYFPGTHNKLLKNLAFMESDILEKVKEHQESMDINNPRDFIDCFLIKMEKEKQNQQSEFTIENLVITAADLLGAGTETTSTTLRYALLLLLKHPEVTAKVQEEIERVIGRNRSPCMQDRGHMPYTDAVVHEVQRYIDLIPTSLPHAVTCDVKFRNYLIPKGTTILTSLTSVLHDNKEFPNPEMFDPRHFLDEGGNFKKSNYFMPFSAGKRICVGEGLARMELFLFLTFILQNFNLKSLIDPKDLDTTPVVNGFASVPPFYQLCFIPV

For `CC(C)=CCC[C@](C)(OC1OC(COC2OCC(O)C(O)C2O)C(O)C(O)C1O)[C@H]1CC[C@]2(C)[C@@H]1[C@H](O)C[C@@H]1[C@@]3(C)CC[C@H](OC4OC(CO)C(O)C(O)C4OC4OC(CO)C(O)C(O)C4O)C(C)(C)[C@@H]3CC[C@]12C` (stereo not given in full), the Potency result in test [1], in [5], in [6], in [7], in test [8] and in test [9] was “inactive” throughout. Besides, in test [11], the Potency result is “inactive”. The compound was classed as inactive in [2], in test [3], in test [4], in test [10], in test [13] and in [14]. For the same compound, the result in test [15] was inactive. In addition, the max response in test [12] is 4.44% (inactive).

`CCCCCCCCCCCCCCCCn1cc[n+](Cc2ccccc2)c1C` returned a parasite growth, % of DMSO control in [16] of 5.58%. Also, in test [17], the parasite growth remaining, % of DMSO control (lower = more inhibition) is 6.21%. Besides, in test [18], the parasite growth, % of control (lower = inhibition) was found to be 8.98%. Moreover, the growth, % of control in test [19] was 5.99%. Also, the Potency in [1] is 11.2 µM (active).

Regarding `CC(C)C[C@H](NC(=O)CNC(=O)c1cc(Cl)ccc1Cl)B1OC(=O)C(CC(=O)O)(CC(=O)O)O1`, the Potency in [20] was 1.63 µM (active). The Potency entry in [5] and in test [21] was “inactive” throughout.

With `C=C[C@@H]1C[C@]1(NC(=O)[C@@H]1C[C@@H]2CN1C(=O)[C@H](C(C)(C)C)NC(=O)O[C@@H]1C[C@H]1CCCCCc1nc3ccc(OC)cc3nc1O2)C(=O)NS(=O)(=O)C1CC1`, in test [1], the Potency result is “inactive”. Besides, in [21], the Potency is 5.62 µM (active).
